# According to PubChem BioAssay AID2279 (Southern Research Specialized Biocontainment Screening …, 2010):
# Results with a measured potency or affinity are listed apart. Unmarked numbers belong to inactive results. The rule behind the calls is not given here.
# Experiment: HIV-1 Env-mediated cell fusion inhibitors, dose response, CCR5-tropic Env (AID 2279)
# Conditions: CCR5-tropic HIV-1 Env, reporter read-out; series mostly up to 50 µM; inhibition: at the top concentration
row,Compound,inhibition
1,O=C1NC(=S)N(c2ccc(F)cc2)C(=O)/C1=C/c1ccco1,12.6%
2,O=C(O)c1cccc2c1NC(c1cccc([N+](=O)[O-])c1)C1CC(Sc3ccccc3[N+](=O)[O-])C(Cl)C21 (stereo not drawn),31.9%
3,Cc1ccc(N2C(=O)/C(=C/c3ccc(CN(CCC#N)S(C)(=O)=O)o3)C(=O)NC2=S)cc1C,13.2%
4,NC(=O)Cn1cc(C=C2C(=O)NC(=O)NC2=O)c2ccccc21,0.56%
5,COc1ccc(OC)c(N2C(=O)/C(=C/c3ccco3)C(=O)NC2=S)c1,4.55%
6,COc1ccc(N2C(=O)/C(=C/c3ccco3)C(=O)NC2=S)cc1,29.1%
7,O=C1NC(=S)N(c2ccc(F)cc2)C(=O)/C1=C\c1ccoc1,-13.8%
8,O=c1oc2ccccc2c(O)c1C(c1ccc([N+](=O)[O-])cc1)c1c(O)c2ccccc2oc1=O,34.6%
